Laboratory results reported in PubChem BioAssay (Tox21).
Results filed as inconclusive are left out. The source made the active and inactive calls. Unless noted, the call rests on the fitted dose curve; in most records, active means well fitted curve in the direction sought with a large enough effect in the repeat runs; inconclusive means weak or mixed curves; inactive means no such curve, though single readings can be large; an effect the other way counts as inactive or inconclusive.

Legend:
[1] = qHTS assay to identify small molecule agonists of the RXR signaling pathway - cell viability counter screen (AID 1159529); further: nearly all actives have a fitted effect of over 50% in size; further: potency means the concentration at half of the fitted maximal effect;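 on activity change, negative = cytotoxicity: HEK 293T cells carrying an RXR-alpha UAS beta-lactamase reporter; series mostly up to about 77 µM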
How it was run: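 Tox21 10K compounds were tested for cytotoxicity against GeneBLAzer RXR-alpha HEK 293T cells grown in 2% charcoal-stripped FBS. Exposure lasted 16 hr at 37 C, 5% CO2; viability read by CellTiter-Glo luminescence.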

[2] = qHTS assay to identify small molecule antagonists of the retinoic acid receptor (RAR) signaling pathway (AID 1159552; further: nearly all actives have a fitted effect of over 50% in size)
How it was run: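 Overnight-plated C3RL4 reporter cells get compound, then retinol to 1 uM final; plates sit 6 hr at 37 C, 5% CO2. A luciferase reagent is added and light output recorded after 30 min at room temperature.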

[3] = qHTS assay to identify small molecule agonists of the retinoic acid receptor (RAR) signaling pathway (AID 1159553)
How it was run: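 Cell line C3RL4, RARE luciferase reporter. Treatment: compounds in DMSO, 6 hr, 37 C, 5% CO2, after overnight plating. Detection: luminescence, 30 min RT after reagent.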

[4] = qHTS assay to identify small molecule antagonists of the estrogen related receptor signaling pathway with the pleiotropic PPARgamma coactivator (PGC) cell viability counter screen (AID 1224822;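 further: series mostly up to about 46 µM; viability read after 17.5 h compound exposure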)
How it was run: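 qHTS format, DMSO compound stocks pin-transferred onto PGC/ERR cells 6 h after plating; 17.5 h exposure at 37 C, then CellTiter-Fluor fluorescence.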

[5] = biological target: Luciferin 4-monooxygenase (Photinus pyralis) (UniProt P08659); test: qHTS assay to identify small molecule inhibitors of firefly luciferase (AID 1224835); further: nearly all actives have a fitted effect of over 25% in size; further: potency means the concentration at half of the fitted maximal effect; on activity change, negative = inhibition: series mostly up to about 120 µM
Sequence of Luciferin 4-monooxygenase (Photinus pyralis) (P08659 whole entry, looked up): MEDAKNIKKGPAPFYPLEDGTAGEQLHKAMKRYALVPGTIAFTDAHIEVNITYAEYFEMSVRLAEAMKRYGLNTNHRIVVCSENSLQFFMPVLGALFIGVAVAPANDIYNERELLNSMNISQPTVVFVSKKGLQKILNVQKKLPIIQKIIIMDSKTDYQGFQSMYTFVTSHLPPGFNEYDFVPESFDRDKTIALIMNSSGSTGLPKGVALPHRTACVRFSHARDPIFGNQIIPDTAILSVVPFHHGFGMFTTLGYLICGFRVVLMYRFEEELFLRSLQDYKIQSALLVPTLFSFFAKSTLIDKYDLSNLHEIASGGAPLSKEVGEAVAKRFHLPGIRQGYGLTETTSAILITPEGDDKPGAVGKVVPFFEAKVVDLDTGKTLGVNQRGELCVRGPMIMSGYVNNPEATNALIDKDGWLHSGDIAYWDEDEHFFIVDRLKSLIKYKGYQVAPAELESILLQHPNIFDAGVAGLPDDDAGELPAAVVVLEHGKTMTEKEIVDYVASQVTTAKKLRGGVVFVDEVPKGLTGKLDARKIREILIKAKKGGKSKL
How it was run: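 Biochemical qHTS: compounds run as interplate titrations against purified firefly enzyme, with D-luciferin and ATP each at its KM concentration. Light output recorded by CCD imaging.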

[6] = qHTS assay to identify small molecule agonists of the constitutive androstane receptor (CAR) signaling pathway - cell viability counter screen (AID 1224836); further: series mostly up to about 92 µM; nearly all actives have a fitted effect of over 45% in size
How it was run: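 Fluorescence from CellTiter-Fluor indicates live cells after 23 h exposure. The human hepatoma line expresses hCAR and a CYP2B6-2.2kb reporter. Incubation medium contains 0.75 uM PK11195 (final).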

[7] = qHTS assay to identify small molecule antagonists of the constitutive androstane receptor (CAR) signaling pathway - cell viability counter screen (AID 1224837); further: series mostly up to about 92 µM; nearly all actives have a fitted effect of over 45% in size
How it was run: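 Fluorescence from CellTiter-Fluor served as the viability signal. Human hepatoma HepG2 cells stably bearing hCAR and CYP2B6-2.2kb received compound plus CITCO (50 nM final) for 23 hr.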

[8] = biological target: Nuclear receptor subfamily 1 group I member 3 (Homo sapiens) (UniProt Q14994); test: qHTS assay to identify small molecule antagonists of the constitutive androstane receptor (CAR) signaling pathway (AID 1224838);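 further: HepG2 cells stably expressing hCAR with CYP2B6 luciferase reporter stimulated by CITCO; nearly all actives have a fitted effect of over 40% in size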
Sequence of Nuclear receptor subfamily 1 group I member 3 (Homo sapiens) (Q14994 whole entry, looked up): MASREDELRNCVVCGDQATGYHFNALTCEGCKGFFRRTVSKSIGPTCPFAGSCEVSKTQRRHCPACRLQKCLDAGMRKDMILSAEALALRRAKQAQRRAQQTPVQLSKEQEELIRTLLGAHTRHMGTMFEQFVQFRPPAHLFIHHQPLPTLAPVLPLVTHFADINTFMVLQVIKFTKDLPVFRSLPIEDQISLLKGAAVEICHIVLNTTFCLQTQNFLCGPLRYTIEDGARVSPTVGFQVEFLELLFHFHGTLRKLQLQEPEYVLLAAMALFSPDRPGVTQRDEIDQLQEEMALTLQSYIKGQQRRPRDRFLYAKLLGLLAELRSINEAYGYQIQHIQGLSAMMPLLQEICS
How it was run: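 Quantitative HTS in double-stable HepG2-CYP2B6-hCAR cells. After 4 h plating, cells get compound (15 concentrations) and CITCO at 50 nM final, incubate 24 h at 37 C, then ONE-Glo luminescence is read.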

[9] = qHTS assay to identify small molecule antagonists of the estrogen related receptor signaling pathway with the pleiotropic PPARgamma coactivator (PGC) from Tox21 10K library - cell viability counter screen (AID 1224840; active means well fitted cell-killing curve with a large enough effect in the repeat runs, not every such curve was filed as active; further: nearly all actives have a fitted effect of over 40% in size; further: potency means the concentration at half of the fitted maximal effect)
How it was run: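 Compounds in DMSO, alongside positive and negative controls, were pinned onto PGC/ERR cells (2,000 per well). Exposure lasted 17.5 hours at 37 C, followed by a 30-minute CellTiter-Fluor incubation and fluorescence reading.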

[10] = biological target: Thyrotropin receptor (Homo sapiens) (UniProt P16473); test: qHTS assay to identify small molecule agonists of the thyroid stimulating hormone receptor (TSHR) signaling pathway (AID 1224843; calls by dose curve; further: nearly all actives have a fitted effect of over 45% in size; further: potency means the concentration at half of the fitted maximal effect)
Sequence of Thyrotropin receptor (Homo sapiens) (P16473 whole entry, looked up): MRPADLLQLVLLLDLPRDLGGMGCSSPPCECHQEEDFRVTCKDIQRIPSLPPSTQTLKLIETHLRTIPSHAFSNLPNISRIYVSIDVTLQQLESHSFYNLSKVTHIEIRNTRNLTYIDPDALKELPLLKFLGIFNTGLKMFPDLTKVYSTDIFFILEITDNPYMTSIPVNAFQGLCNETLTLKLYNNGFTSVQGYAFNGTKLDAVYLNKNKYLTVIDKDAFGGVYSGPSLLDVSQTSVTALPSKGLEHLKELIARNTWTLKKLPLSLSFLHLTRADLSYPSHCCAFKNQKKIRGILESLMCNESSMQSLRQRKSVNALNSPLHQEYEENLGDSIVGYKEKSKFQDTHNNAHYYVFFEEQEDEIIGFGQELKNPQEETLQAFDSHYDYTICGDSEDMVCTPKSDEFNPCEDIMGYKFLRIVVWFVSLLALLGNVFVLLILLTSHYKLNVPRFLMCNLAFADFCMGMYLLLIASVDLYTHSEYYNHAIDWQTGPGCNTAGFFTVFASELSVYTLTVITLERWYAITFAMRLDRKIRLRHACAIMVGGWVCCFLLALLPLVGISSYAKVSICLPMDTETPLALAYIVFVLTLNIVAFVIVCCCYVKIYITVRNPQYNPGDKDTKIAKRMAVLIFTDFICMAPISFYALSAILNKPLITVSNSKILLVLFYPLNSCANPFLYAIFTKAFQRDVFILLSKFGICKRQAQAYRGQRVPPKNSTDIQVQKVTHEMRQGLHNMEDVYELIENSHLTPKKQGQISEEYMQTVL
How it was run: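 TSHR-HEK293 cells in agonist mode, 30 min room-temperature step, then cAMP measured by competitive HTRF (cAMP-d2 with anti-cAMP cryptate) after 1 h at room temperature. Tested at 15 concentrations in triplicate.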

[11] = qHTS assay to identify small molecule antagonists of the estrogen related receptor (ERR) signaling pathway from Tox21 library - cell viability counter screen (AID 1224834); further: nearly all actives have a fitted effect of over 30% in size; further: potency means the concentration at half of the fitted maximal effect
How it was run: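 Viability readout (CellTiter-Fluor fluorescence, 30 min at 37 C) multiplexed with the ERR assay; cells treated 17.5 h at 37 C with compounds delivered in DMSO.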

[12] = qHTS assay to identify small molecule antagonists of the estrogen related receptor signaling pathway with the pleiotropic PPARgamma coactivator (PGC) from Tox21 10K library (AID 1224841; call rule not given here; further: series mostly up to about 92 µM; actives are mostly falling curves and most rising ones were filed inactive; nearly all actives have a fitted effect of over 50% in size)
How it was run: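 Compound exposure ran 18 hours at 37 C in PGC/ERR cells (2,000/well) that had first rested 6 hours in a 37 C/5% CO2 incubator. Luciferase activity was then detected with One-Glo after a 30-minute room-temperature step.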

[13] = qHTS assay to identify small molecule agonists of the estrogen related receptor signaling pathway with the pleiotropic PPARgamma coactivator (PGC) from Tox21 10K library (AID 1224842); further: nearly all actives have a fitted effect of over 15% in size
How it was run: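 PGC/ERR reporter cell line, 2,000 cells per well, incubated 6 h at 37 C before 23 nL compound in DMSO was added. After 18 h at 37 C, One-Glo luminescence read following 30 min at room temperature.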

[14] = qHTS assay to identify small molecule agonists of the hypoxia (HIF-1) signaling pathway - cell viability counter screen (AID 1224844; calls by dose curve; further: nearly all actives have a fitted effect of over 50% in size; further: potency means the concentration at half of the fitted maximal effect)
How it was run: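 Luminescent ATP content (CellTiter-Glo, 30 min, room temperature) served as the viability measure in HRE-bla ME-180 cells exposed to compounds for 17 hrs in low-serum medium (0.5% dialyzed FBS).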

[15] = biological target: Nuclear receptor subfamily 1 group I member 3 (Homo sapiens) (UniProt Q14994); test: qHTS assay to identify small molecule agonists of the constitutive androstane receptor (CAR) signaling pathway (AID 1224839); further: nearly all actives have a fitted effect of over 15% in size; further: potency means the concentration at half of the fitted maximal effect;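 on activation: HepG2 cells stably carrying human CAR and a CYP2B6 luciferase reporter; series mostly up to about 92 µM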
How it was run: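 Stable hCAR/CYP2B6-2.2kb HepG2 line in DMEM with 10% FBS; compounds (15 concentrations) and 0.75 uM PK11195 final, 24 h at 37 C/5% CO2, then ONE-Glo luminescence after 30 min.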

[16] = qHTS assay to identify small molecule antagonists of the retinoid acid receptor (RAR) signaling pathway - cell viability counter screen (AID 1159551); further: nearly all actives have a fitted effect of over 35% in size
How it was run: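 Following overnight attachment, C3RL4 reporter cells received DMSO-dissolved compounds and then retinol (1 uM final). Six hours later at 37 C, ATP content was measured by CellTiter-Glo luminescence.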
On the % scale 0 is the no-effect control and ±100 the full control effect.

CCOC(=O)C1=C[C@]2(CC)CCCN3CCc4c(n1c1ccccc41)[C@@H]32
active: Potency [10] 18.8 µM
inactive: Potency [1] | Potency [2] | Potency [3] | outcome [4] | Potency [5] | Potency [6] | Potency [7] | Potency [8] | Potency [9]

C[C@@H](c1ncncc1F)C(O)(Cn1cncn1)c1ccc(F)cc1F (stereo partly drawn)
inactive: Potency [1] | Potency [2] | Potency [3] | Potency [11] | Potency [6] | Potency [7] | Potency [9] | Potency [12] | Potency [13] | Potency [10] | Potency [14]

ClCCOCCOCCCl
inactive: Potency [1] | Potency [2] | Potency [3] | Potency [11] | Potency [5] | Potency [6] | Potency [7] | Potency [9] | Potency [12] | Potency [10] | Potency [14]

CC1CCC(=O)C1=O (stereo not drawn)
inactive: Potency [1] | Potency [2] | Potency [11] | Potency [5] | Potency [6] | Potency [7] | Potency [8] | Potency [15] | Potency [9] | Potency [14]

Cc1c(N)cccc1[N+](=O)[O-]
inactive: Potency [1] | Potency [16] | Potency [6] | Potency [7] | Potency [8] | Potency [15] | Potency [9] | Potency [13] | Potency [14]

C/C(=C(\CCOP(=O)(O)O)SC(=O)c1ccccc1)N(C=O)Cc1cnc(C)nc1N
inactive: activity change, negative = cytotoxicity [1] -1.63% [at 6.97 µM] | activity, negative = inhibition [2] 10.1% [at 8.39 µM] | viability change, negative = cytotoxic [11] 0.62% [at 8.39 µM] | activity change, negative = inhibition [5] 0.277% [at 10.5 µM] | viability change, negative = cytotoxic [6] -1.07% [at 8.39 µM] | activity change, negative = cytotoxicity [7] 5.24% [at 8.39 µM] | activity, negative = inhibition [8] -18% [at 8.39 µM] | viability change, negative = cytotoxic [9] -2.4% [at 8.39 µM] | activation [10] -3.96% [at 8.39 µM] | activity change, negative = cytotoxicity [14] -1.24% [at 6.97 µM]

COc1ccc(C(=O)N2CCN(CC(=O)N3CCOCC3)CC2)cc1
inactive: Potency [1] | Potency [16] | Potency [11] | Potency [6] | Potency [7] | Potency [9] | Potency [13] | Potency [10] | Potency [14]

CNCCCCOc1ccccc1Cc1ccccc1
active: Potency [9] 29.8 µM
inactive: Potency [1] | Potency [16] | Potency [5] | Potency [15] | Potency [10] | Potency [14]

CC(C)Cc1ccc(C(C)C(=O)OCc2ccccn2)cc1 (stereo not drawn)
inactive: Potency [1] | Potency [16] | Potency [11] | Potency [6] | Potency [7] | Potency [9] | Potency [14]

C/C=C/C=C/CO
inactive: Potency [1] | Potency [16] | Potency [11] | Potency [6] | Potency [7] | Potency [9] | Potency [10] | Potency [14]

CCOC(=O)C(F)(F)F
inactive: Potency [1] | Potency [2] | Potency [3] | Potency [11] | Potency [6] | Potency [7] | Potency [8] | Potency [15] | Potency [9] | Potency [10] | Potency [14]

O=C(Nc1ccc(S(=O)(=O)N2CCOCC2)cc1)c1cc(Cl)ccc1NS(=O)(=O)c1ccc(Cl)s1
inactive: Potency [1] | Potency [3] | Potency [11] | Potency [6] | Potency [7] | Potency [9] | Potency [10] | Potency [14]

C/C=C(/C(=C/C)c1ccc(OC(C)=O)cc1)c1ccc(OC(C)=O)cc1
inactive: Potency [1] | Potency [3] | Potency [11] | Potency [5] | Potency [6] | Potency [7] | Potency [9] | Potency [10] | Potency [14]

CC(=O)c1ccc2c(c1)N(CCCN1CCC(CCO)CC1)c1ccccc1S2
inactive: Potency [16] | Potency [6] | Potency [15] | Potency [9]
active: Potency [1] 10.7 µM | Potency [11] 23.7 µM

O=C(O)C(S)C(S)C(=O)O (stereo not drawn)
inactive: Potency [1] | Potency [2] | Potency [3] | Potency [11] | Potency [6] | Potency [7] | Potency [8] | Potency [15] | Potency [9] | Potency [10] | Potency [14]

Nc1ccc([N+](=O)[O-])c(C(F)(F)F)c1
inactive: Potency [1] | Potency [2] | Potency [3] | Potency [11] | Potency [5] | Potency [6] | Potency [7] | Potency [8] | Potency [15] | Potency [9] | Potency [13] | Potency [14]

CCCCCCCCCCCCCCOS(=O)(=O)O
inactive: Potency [16] | Potency [6] | Potency [7] | Potency [8] | Potency [15] | Potency [9] | Potency [13]
active: Potency [1] 21.9 µM | Potency [14] 54.9 µM

C#CCN(C)CCCOc1ccc(Cl)cc1Cl
inactive: Potency [1] | Potency [2] | outcome [4] | Potency [11] | Potency [6] | Potency [7] | Potency [8] | Potency [9] | Potency [14]
active: Potency [5] 15.5 µM | Potency [15] 26.6 µM

c1ccc(CNCCNCc2ccccc2)cc1
inactive: Potency [1] | Potency [2] | Potency [3] | Potency [11] | Potency [5] | Potency [6] | Potency [7] | Potency [8] | Potency [15] | Potency [9] | Potency [14]

CCn1cc(C(=O)O)c(=O)c2cnc(N3CCNCC3)nc21
inactive: Potency [1] | Potency [2] | Potency [11] | Potency [5] | Potency [6] | Potency [7] | Potency [8] | Potency [15] | Potency [9] | Potency [13] | Potency [14]

Cc1nn(C)c(Oc2ccccc2)c1/C=N/OCc1ccc(C(=O)OC(C)(C)C)cc1
inactive: Potency [1] | Potency [2] | Potency [3] | Potency [11] | Potency [5] | Potency [9] | Potency [13] | Potency [14]

Cc1ccc(C(C)OC(=O)C2(C)CCC(C(=O)O)C2(C)C)cc1 (stereo not drawn)
inactive: Potency [1] | Potency [2] | Potency [11] | Potency [5] | Potency [6] | Potency [7] | Potency [9] | Potency [10] | Potency [14]
